We go through 40 molecules from PubChem BioAssay AID2508 (National Center for Advancing Translational Sciences (NCATS), 2010).

Results filed as inconclusive are left out. Calls of active or inactive are those of the source. Calls come from the whole dose curve; as a rule, active = well fitted inhibition curve with a large enough effect; inconclusive = small, poorly fitted or top-dose-only effect, or effect the other way; inactive = no such curve, though single readings can be large or run the other way.

The test in a line: Confirmatory Assay for General miRNAs Modulators and/or Inhibitors/Activators of miR-21. Particulars: HeLa miR-21 FLuc reporter, luminescence, 48 h; series mostly up to 38.3 µM. The text has this:
MLSCN Grant: 1 R21 NS059478-01 Assay Provider: Qihong Huang, The Wistar Institute NCGC Assay Overview: MicroRNAs (miRNAs) are endogenously encoded small (~20-25 nucleotides), nonprotein-coding RNAs that are involved in post-transcriptional repression of target messenger RNAs (mRNAs) (Le and Hannon, 2004). Estimated to be involved in the regulation of 30% of all protein-coding mRNAs (Filipowicz et al., 2008), miRNAs play a significant role in many biological processes including cellular differentiation and tissue development (Ghildiyal and Zamore, 2009).
NCGC Assay Protocol Summary: Reagents: HeLa cells stably expressing firefly luciferase (FLuc) under the control of a CMV promoter (upstream) and a miR-21 binding sequence directly downstream of the gene. These cells endogenously express miR-21. Control compounds used were compound C3 (provided by collaborator), N6-phenyladenosine (MP Biomedicals, 0215379625), and DMSO. Assay Summary: 6uL of HeLa miR-21-FLuc cells in assay buffer (DMEM, Invitrogen #21063-029; 10% FBS, HyClone #SH30071.03) were dispensed at 2000cells/well (3.3 x 10^5 cells/mL) into Greiner solid-white TC-treated 1536-well plates using a Multidrop Combi (Thermo Fisher Scientific). Plates were incubated for one hour at 37 degree Celsius, 95% humidity, 5% CO2. These assay plates were then treated with 23nL of compound or DMSO using a Kalypsys pin tool, which allows for delivery of a 24-point titration of each compound to the assay plate, with a final compound concentration ranging from approximately 40uM to 5pM. Assay plates were then incubated for 48 hours. After incubation, plates were allowed to come to RT for one hour prior to delivery of 3uL of 3X luciferase detection reagent. After a 15 minute incubation to allow for cell lysis, luciferase activity was measured using a ViewLux CCD imager (PerkinElmer), with an average exposure time of 2-12 seconds. Keywords: NIH Roadmap, MLPCN, MLSMR, qHTS, miR-21, microRNA, firefly luciferase, FLuc.
Take `COc1cc(-c2nc3cnccn3c2Nc2ccc(C(C)C)cc2)ccc1O`: the Potency was 2.83 µM (active). With `Cc1ccc(Nc2ncnc(N)n2)cc1C` the figure was 11.3 µM (active). Turning to `Cc1cccc(-c2nnc(SCC(=O)Nc3ccc(C)c(C)c3)o2)c1`, the Potency is 3.18 µM (active). The same measure for `COc1ccc(-n2nnc(-c3nc(-c4cccs4)no3)c2N)cc1OC`: “inactive”; for `Nc1c(-c2nc(-c3ccncc3)no2)nnn1CC(=O)Nc1ccccc1`: “inactive”; for `CC(C)COc1ccc(C(=O)Nc2cc(-c3ccccc3)no2)cc1`: 3.56 µM (active).

As for `Cc1c(-c2nnc(SCC(=O)Nc3ccccc3F)o2)nnn1-c1ccc(F)cc1`, the Potency was 3.56 µM (active). In the case of `O=C(CSc1nnc(-c2ccccn2)o1)Nc1cccc(Cl)c1`, the Potency is 2.52 µM (active). As for `N#Cc1cc2cc3c(cc2nc1SCC(=O)N1CCOCC1)OCO3`, the Potency is 1.13 µM (active). With `COc1ccc(OCC(=O)Nc2cc(-c3nc4ccccc4s3)ccc2C)cc1` the figure was 4 µM (active); with `COc1ccc(CNc2nc(-c3ccco3)nn2C(=O)CC(C)C)cc1`, 11.3 µM (active); with `COc1ccc(-c2nc(SCc3ccccc3)n(S(C)(=O)=O)n2)cc1`, 10 µM (active). The same measure for `COc1ccccc1NC(=O)c1sc2nc3c(cc2c1N)CN(Cc1ccccc1)CC3`: “inactive”; for `Clc1ccc(-n2ncc3c(NCc4ccccn4)ncnc32)cc1`: 4.49 µM (active); for `CC(=O)c1cnc2nc(SCc3ccccc3)nn2c1C`: 6.34 µM (active). Turning to `O=C(CSc1nnc(-c2ccc(O)cc2)o1)Nc1ccccc1Br`, the Potency was 1.79 µM (active). With `Cc1c(-c2nsc(NC(=O)c3cccs3)n2)nnn1-c1ccc(F)cc1` the figure was 0.565 µM (active). The same measure for `COc1ccc(CNc2n[nH]c(-c3ccco3)n2)cc1OC`: “inactive”; for `CC(C)C(=O)Nc1nc2c(s1)CC(C(C)(C)C)CC2` (stereo not given): 2.83 µM (active); for `Cc1nnc(SCc2nc(N)nc(Nc3ccccc3)n2)s1`: 22.5 µM (active). The same measure for `CN(C)c1ccc(CNc2nc(-c3ccco3)nn2S(C)(=O)=O)cc1`: 6.34 µM (active). `Cc1ccccc1OCCn1cnc2c(N)ncnc21`: the Potency result was “inactive”.

In the case of `Cc1cc(C)c2c(N)c(C(=O)Nc3ccccc3F)sc2n1`, the Potency was 1.42 µM (active). The same measure for `O=S(=O)(c1ccc(F)cc1)n1ccc(-c2cnc(-c3ccccc3)s2)n1`: 5.65 µM (active); for `O=C(COc1ccccc1F)Nc1ccc(-c2nc3ccccc3s2)cc1`: 1.26 µM (active). With `COc1cccc(-n2nnc(-c3nc(-c4cccs4)no3)c2N)c1` the figure was 0.895 µM (active); with `CCc1nonc1NC(=O)c1oc2ccccc2c1C`, 7.98 µM (active); with `COCC(=O)Nc1c(C(=O)Nc2ccc3c(c2)OCCO3)oc2ccccc12`, 0.449 µM (active). For the molecule `CS(=O)(=O)n1nc(-c2ccc(Cl)cc2)nc1SCc1ccccc1`, the Potency is 5.04 µM (active).

As to `COc1ccc(NCc2cccn2-c2nnc(N3CCC(C)CC3)s2)c(OC)c1`, the Potency was 3.56 µM (active). The same measure for `O=C(CSc1nnc(-c2ccncc2)o1)Nc1nncs1`: “inactive”; for `CSc1nsc(SCC(=O)Nc2ccc(F)cc2F)n1`: 7.98 µM (active); for `Cc1ccc(SCC(=O)Nc2ccc3oc(-c4ccc(F)cc4)nc3c2)cc1`: 15.9 µM (active). With `Cc1cc(C)cc(NC(=O)CSc2nnc(-c3ccccc3C)o2)c1` the figure was 5.65 µM (active); with `Cc1ccc(-c2nc(NCc3ccco3)n(S(C)(=O)=O)n2)cc1`, 7.98 µM (active); with `CN(C(=O)CSc1nnc(-c2ccccc2F)o1)C1CCCCC1`, 14.2 µM (active). The same measure for `COc1ccc(-c2csc(NC(=O)COC(=O)c3ccc(Br)o3)n2)cc1`: 2.83 µM (active).

Take `Nc1c(-c2nc(-c3ccccc3Cl)no2)nnn1-c1ccccc1F`: the Potency is 0.798 µM (active). The same measure for `CCc1ccc(-n2nnc(-c3nc(-c4cccs4)no3)c2N)cc1`: 3.18 µM (active); for `Cc1ccc(CNc2nc3nc(C)c(Cl)c(C)n3n2)cc1`: 4 µM (active).
